This is part of a sample that, as a whole, favours compounds with a hit. Of some 83,000 tested, about 20% had one in any assay.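 Plates (96-well) were seeded with cells, treated with compound at one concentration, and incubated for 48 hours before percent growth was determined.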 Activity calls are given as the source filed them. How the source made its calls: active means growth percent below 10; inactive means the rest.
The compounds below were run on NCI-H226 lung (assay: NCI-60 one-dose screen, 48 h (100 = growth as untreated, 0 = no growth, -100 = all killed)). Conditions: 10 µM unless noted.
With `COc1ccc2c(c1)C(=Nc1cc(OC)c(OC)c(OC)c1)C(=O)N2` the growth was 97.1% (inactive).
With `CC(=O)N1N=C(c2ccc(Cl)cc2)CC1c1c(C)nn(-c2ccccc2)c1N(C)Cc1ccccc1` (stereo not drawn) the growth was 67% (inactive).
In the case of `C=C1CCC2C(C)(COC(=O)CC)C(OC(=O)CC)CCC2(C)C1C/C=C1/C(=O)OCC1OC(=O)CC` (stereo not drawn), the growth is reported as -18.3% (active).
With `COCCOCCOCCOCCOc1ccc2c(c1)C(=O)c1nc3ncccc3c(=O)n1-2` the growth was -49.3% (active).
`CCCCN1c2nc3ccccc3cc2Sc2cc3ccccc3nc21` was tested, and the growth was 93.2% (inactive).
For `Nc1ccn(C2O[C@H](CO)[C@@H](O)[C@@H]2O)c(=O)n1` (stereo partly drawn), the growth was 34.3% (inactive).
`COc1ccc(C(=O)/C=C/c2ccc(C)cc2)cc1OC` was tested, and the growth was 74.4% (inactive).
For `Cc1cc(=O)[nH]c(/C(=N/Nc2ccccc2)C(=O)c2ccc(Cl)cc2)n1`, the growth was 109% (inactive).
In the case of `Cc1ccc2nc3c(n2c1)C(=O)C(=O)c1ccccc1-3`, the growth is reported as -44.1% (active).
For `O=c1[nH]c(N2CCC(Cc3ccccc3)CC2)nc2sc3c(c12)CCCC3`, the growth was 92.3% (inactive).
In the case of `CSc1nc(-c2ccc(O)cc2O)c2c(=O)[nH]c(Nc3ccc(S(=O)(=O)Nc4nc(C)cc(C)n4)cc3)nc2n1`, the growth is reported as 105% (inactive).
For `Oc1ccccc1/C=N/N1CCCCCC1`, the growth was 91.5% (inactive).
In the case of `Cc1ccc(/C=C(/C#N)n2nnc3ncccc32)cc1`, the growth is reported as 32.1% (inactive).
`CN1CCN(c2nc3scc(-c4ccccc4)c3c(=O)[nH]2)CC1` was tested, and the growth was 98.6% (inactive).
For `Nc1ccccc1C#Cc1ccccc1C#Cc1ccc(OCCCCCCOc2ccc(C#Cc3ccccc3C#Cc3ccccc3N)cc2)cc1`, the growth was 99.6% (inactive).
In the case of `CCOC(=O)Nc1cc(-c2ccc(C)c(NS(C)(=O)=O)c2)nn2c(C)nnc12`, the growth is reported as 35% (inactive).
In the case of `O=C1OC2(c3ccccc31)c1ccccc1-c1ccccc12`, the growth is reported as 95.8% (inactive).
In the case of `COP(=O)(OC)C(c1ccccc1)(c1ccccc1)c1ccccc1`, the growth is reported as 83.8% (inactive).
For `CCOc1cc(/C=C/C(=O)CC(=O)/C=C/c2ccc(OC(=O)CNc3nc4ccc(OC)cc4s3)c(OCC)c2)ccc1OC(=O)CNc1nc2ccc(OC)cc2s1`, the growth was 64.5% (inactive).
In the case of `Cc1cn(C(C=O)OC(C=O)CO)c(=O)[nH]c1=O` (stereo not drawn), the growth is reported as 105% (inactive).
With `Oc1c(Cl)cc(Oc2cc(Cl)c(O)c(CN3CCOCC3)c2)cc1CN1CCOCC1` the growth was 92.7% (inactive).
With `Nc1nc(Nc2ccccc2SSc2ccccc2Nc2nc(N)nc(-c3ccc(I)cc3)n2)nc(-c2ccc(I)cc2)n1` the growth was 69.8% (inactive).
With `CNc1nc(NC2CCCC2)nc(Sc2ccc(OC)cc2)n1` the growth was 46.4% [100 µM] (inactive).
With `Cn1cc(NC(=O)Nc2cc(C(=O)O)n(C)c2)cc1C(=O)O` the growth was 82.1% (inactive).
With `CCOC(=O)CCC(=O)O[C@H]1[C@H](O[C@@H]2[C@@H](C)[C@H](O[C@H]3C[C@@](C)(OC)[C@@H](O)[C@H](C)O3)[C@@H](C)C(=O)O[C@H](CC)[C@@](C)(O)[C@H](O)[C@@H](C)C(=O)[C@H](C)C[C@@]2(C)O)O[C@H](C)C[C@@H]1N(C)C` the growth was 97.2% (inactive).
With `O=C(NC1CCCCC1)c1ccc(Nc2ncnc3c2cnn3-c2ccccc2)cc1` the growth was 19.1% (inactive).
With `Cc1sc2nc(NCCc3cccs3)[nH]c(=O)c2c1C` the growth was 83.2% (inactive).
For `CCCc1n(Cc2ccc3ccccc3c2)cc[n+]1Cc1ccc2ccccc2c1`, the growth was 0.228% (active).
`O=C1/C(=C/c2ccccc2O)C(=S)SN1Cc1ccco1` was tested, and the growth was 103% (inactive).
With `COc1cccc(/C=N\NC(=O)c2ccncc2)c1O` the growth was 61.8% (inactive).
For `COc1ccc(C(=O)COc2ccc(/C=C3\Oc4ccc5ccccc5c4C3=O)cc2)cc1`, the growth was 107% (inactive).
`CN1CCN(CCCOc2ccc3ncnc(Nc4ccc(OCc5cccc(F)c5)c(Cl)c4)c3c2)CC1` was tested, and the growth was 88.8% (inactive).
With `N/C(=N\c1nc2ccccc2s1)NC(=O)Nc1ccccc1Cl` the growth was 35.3% (inactive).
With `O=C1/C(=C/c2cccc(Cl)c2)CCc2ccccc21` the growth was 98.5% (inactive).
`NC(=O)NS(=O)(=O)c1ccc(N2N=C(C(F)(F)F)CC2c2cc(C(F)(F)F)cc(C(F)(F)F)c2)cc1` (stereo not drawn) was tested, and the growth was 101% (inactive).
`COc1ccc(N2CCN(CC(=O)N3CCN(c4nnc(-c5ccccc5)c(-c5ccccc5)n4)CC3)CC2)cc1` was tested, and the growth was 46.2% (inactive).
`O=C(Nc1ccccc1OC(=O)c1ccccc1)c1ccccc1` was tested, and the growth was 104% (inactive).
For `Oc1c(N=Nc2nn[nH]n2)ccc2ccccc12`, the growth was 81.4% (inactive).
For `N#Cc1ncc(-c2ccc(C(F)(F)F)cc2)c(NC2CCCCCC2)n1`, the growth was 35.1% (inactive).

Each compound was assayed on NCI-H322M lung in the same assay as above. Conditions: 10 µM unless noted.
With `COc1ccc2c(c1)C(=Nc1cc(OC)c(OC)c(OC)c1)C(=O)N2` the growth was 108% (inactive).
For `CC(=O)N1N=C(c2ccc(Cl)cc2)CC1c1c(C)nn(-c2ccccc2)c1N(C)Cc1ccccc1` (stereo not drawn), the growth was 91.4% (inactive).
In the case of `C=C1CCC2C(C)(COC(=O)CC)C(OC(=O)CC)CCC2(C)C1C/C=C1/C(=O)OCC1OC(=O)CC` (stereo not drawn), the growth is reported as 75.6% (inactive).
`COCCOCCOCCOCCOc1ccc2c(c1)C(=O)c1nc3ncccc3c(=O)n1-2` was tested, and the growth was -88% (active).
`CCCCN1c2nc3ccccc3cc2Sc2cc3ccccc3nc21` was tested, and the growth was 104% (inactive).
With `Nc1ccn(C2O[C@H](CO)[C@@H](O)[C@@H]2O)c(=O)n1` (stereo partly drawn) the growth was 62.6% (inactive).
`COc1ccc(C(=O)/C=C/c2ccc(C)cc2)cc1OC` was tested, and the growth was 74.6% (inactive).
For `Cc1cc(=O)[nH]c(/C(=N/Nc2ccccc2)C(=O)c2ccc(Cl)cc2)n1`, the growth was 107% (inactive).
With `Cc1ccc2nc3c(n2c1)C(=O)C(=O)c1ccccc1-3` the growth was -80.7% (active).
With `O=c1[nH]c(N2CCC(Cc3ccccc3)CC2)nc2sc3c(c12)CCCC3` the growth was 97.1% (inactive).
With `CSc1nc(-c2ccc(O)cc2O)c2c(=O)[nH]c(Nc3ccc(S(=O)(=O)Nc4nc(C)cc(C)n4)cc3)nc2n1` the growth was 108% (inactive).
With `Oc1ccccc1/C=N/N1CCCCCC1` the growth was 108% (inactive).
For `Cc1ccc(/C=C(/C#N)n2nnc3ncccc32)cc1`, the growth was 28.2% (inactive).
In the case of `CN1CCN(c2nc3scc(-c4ccccc4)c3c(=O)[nH]2)CC1`, the growth is reported as 90.3% (inactive).
For `Nc1ccccc1C#Cc1ccccc1C#Cc1ccc(OCCCCCCOc2ccc(C#Cc3ccccc3C#Cc3ccccc3N)cc2)cc1`, the growth was 106% (inactive).
In the case of `CCOC(=O)Nc1cc(-c2ccc(C)c(NS(C)(=O)=O)c2)nn2c(C)nnc12`, the growth is reported as 2.04% (active).
For `O=C1OC2(c3ccccc31)c1ccccc1-c1ccccc12`, the growth was 103% (inactive).
`COP(=O)(OC)C(c1ccccc1)(c1ccccc1)c1ccccc1` was tested, and the growth was 95.4% (inactive).
For `CCOc1cc(/C=C/C(=O)CC(=O)/C=C/c2ccc(OC(=O)CNc3nc4ccc(OC)cc4s3)c(OCC)c2)ccc1OC(=O)CNc1nc2ccc(OC)cc2s1`, the growth was 88.6% (inactive).
For `Cc1cn(C(C=O)OC(C=O)CO)c(=O)[nH]c1=O` (stereo not drawn), the growth was 106% (inactive).
For `Oc1c(Cl)cc(Oc2cc(Cl)c(O)c(CN3CCOCC3)c2)cc1CN1CCOCC1`, the growth was 96% (inactive).
With `Nc1nc(Nc2ccccc2SSc2ccccc2Nc2nc(N)nc(-c3ccc(I)cc3)n2)nc(-c2ccc(I)cc2)n1` the growth was 81.1% (inactive).
For `CNc1nc(NC2CCCC2)nc(Sc2ccc(OC)cc2)n1`, the growth was 68.5% [100 µM] (inactive).
`Cn1cc(NC(=O)Nc2cc(C(=O)O)n(C)c2)cc1C(=O)O` was tested, and the growth was 100% (inactive).
For `CCOC(=O)CCC(=O)O[C@H]1[C@H](O[C@@H]2[C@@H](C)[C@H](O[C@H]3C[C@@](C)(OC)[C@@H](O)[C@H](C)O3)[C@@H](C)C(=O)O[C@H](CC)[C@@](C)(O)[C@H](O)[C@@H](C)C(=O)[C@H](C)C[C@@]2(C)O)O[C@H](C)C[C@@H]1N(C)C`, the growth was 90.2% (inactive).
For `O=C(NC1CCCCC1)c1ccc(Nc2ncnc3c2cnn3-c2ccccc2)cc1`, the growth was 64% (inactive).
For `Cc1sc2nc(NCCc3cccs3)[nH]c(=O)c2c1C`, the growth was 104% (inactive).
For `CCCc1n(Cc2ccc3ccccc3c2)cc[n+]1Cc1ccc2ccccc2c1`, the growth was 23.2% (inactive).
With `O=C1/C(=C/c2ccccc2O)C(=S)SN1Cc1ccco1` the growth was 90.3% (inactive).
In the case of `COc1cccc(/C=N\NC(=O)c2ccncc2)c1O`, the growth is reported as 19% (inactive).
For `COc1ccc(C(=O)COc2ccc(/C=C3\Oc4ccc5ccccc5c4C3=O)cc2)cc1`, the growth was 100% (inactive).
For `CN1CCN(CCCOc2ccc3ncnc(Nc4ccc(OCc5cccc(F)c5)c(Cl)c4)c3c2)CC1`, the growth was -9.88% (active).
In the case of `N/C(=N\c1nc2ccccc2s1)NC(=O)Nc1ccccc1Cl`, the growth is reported as 45% (inactive).
With `O=C1/C(=C/c2cccc(Cl)c2)CCc2ccccc21` the growth was 98.5% (inactive).
For `NC(=O)NS(=O)(=O)c1ccc(N2N=C(C(F)(F)F)CC2c2cc(C(F)(F)F)cc(C(F)(F)F)c2)cc1` (stereo not drawn), the growth was 88.4% (inactive).
In the case of `COc1ccc(N2CCN(CC(=O)N3CCN(c4nnc(-c5ccccc5)c(-c5ccccc5)n4)CC3)CC2)cc1`, the growth is reported as 78.2% (inactive).
In the case of `O=C(Nc1ccccc1OC(=O)c1ccccc1)c1ccccc1`, the growth is reported as 72.3% (inactive).
`Oc1c(N=Nc2nn[nH]n2)ccc2ccccc12` was tested, and the growth was 57.9% (inactive).
`N#Cc1ncc(-c2ccc(C(F)(F)F)cc2)c(NC2CCCCCC2)n1` was tested, and the growth was 78.2% (inactive).
